Experimental findings from PubChem BioAssay (EPA / NIEHS) are described below.

In assay [1] the target is human Vascular Endothelial Growth Factor Receptor 2 (VEGFR2), KDR (gene 3791) (UniProt P35968). Put plainly: NVS_ENZ_hVEGFR2: NovaScreen (NVS) Enzymatic Assay for human Vascular Endothelial Growth Factor Receptor 2 (VEGFR2) (AID 2283230). The procedure, abridged:
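Cell-free recombinant VEGFR2 kinase, fluorescent substrate with electrophoretic mobility-shift separation; read 1 h after dosing. Screened at 25 uM in duplicate, hits to concentration-response up to 50 uM; loss-of-signal versus DMSO.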

Assay [2] addresses rabbit Imidazoline 2 Central (I2C), CKB (gene 100009085) (UniProt P00567). Put plainly: NVS_ENZ_rabI2C: NovaScreen (NVS) Enzymatic Assay for rabbit Imidazoline 2 Central (I2C) (AID 2283228). In a few lines: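 Rabbit brain membranes, cell-free; readout by filter-based scintillation counting 1.5 hours after dosing, loss of signal vs DMSO. Initial duplicate test at 25 uM, then concentration-response with 50 uM top concentration.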

Assay [3] has as its target human Vascular Endothelial Growth Factor Receptor 3 (VEGFR3), FLT4 (gene 2324) (UniProt P35916). Put plainly: NVS_ENZ_hVEGFR3: NovaScreen (NVS) Enzymatic Assay for human Vascular Endothelial Growth Factor Receptor 3 (VEGFR3) (AID 2283229). The procedure, abridged: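 Chemicals first run in duplicate at 25 uM, with actives re-tested in concentration series to a top of 50 uM. Recombinant VEGFR3 activity measured after 1 h via fluorescence with mobility-shift product separation; inhibition fitted relative to DMSO.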

In assay [4] the target is rat Acetylcholinesterase (AChE), Ache (gene 83817) (UniProt P37136). Put plainly: NVS_ENZ_rAChE: NovaScreen (NVS) Enzymatic Assay for rat Acetylcholinesterase (AChE) (AID 2283233). The procedure, abridged:
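Compounds first screened at 25 uM in duplicate, then those passing threshold tested in concentration series up to 50 uM, against AChE from rat brain membranes. Enzyme activity read by absorbance at 0.33 h; inhibition scored versus DMSO.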

Assay [5] has as its target rat Constitutive Nitric Oxide Synthase (CNOS), Nos1 (gene 24598) (UniProt P29476). Description: NVS_ENZ_rCNOS: NovaScreen (NVS) Enzymatic Assay for rat Constitutive Nitric Oxide Synthase (CNOS) (AID 2283236). In a few lines:
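Single 25 uM duplicate screen, then concentration series to 50 uM for chemicals meeting threshold. Rat brain membrane-derived CNOS activity detected radiometrically by filtration and scintillation counting, 1 h after compound addition; DMSO as baseline.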

Assay [6] has as its target rat Monoamine Oxidase, MAO-B, Central (MAOBC), Maob (gene 25750) (UniProt P19643). Put plainly: NVS_ENZ_rMAOBC: NovaScreen (NVS) Enzymatic Assay for rat Monoamine Oxidase, MAO-B, Central (MAOBC) (AID 2283238). The procedure, abridged: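 Actives from a duplicate 25 uM screen went on to singleton concentration-response with a 50 uM maximum. Enzyme source was rat brain tissue MAO-B, assayed cell-free. Radiolabelled product was counted by scintillation 1.17 h post-dose, with signal loss relative to DMSO.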

Assay [7] has as its target bovine Dopamine Receptor (DR), Non-selective Binding, DRD1 (gene 281125) (UniProt Q95136). Description: NVS_GPCR_bDR_NonSelective: NovaScreen (NVS) G Protein-Coupled Receptor Assay for bovine Dopamine Receptor (DR), Non-selective Binding (AID 2283241). The procedure, abridged:
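Filter-based radioligand binding with bovine striatal membrane, incubated 1 h; DMSO as negative baseline. Initial duplicate single-point test at 25 uM preceded concentration series for actives.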

Assay [8] has as its target human Sirtuin 1 (SIRT1), SIRT1 (gene 23411) (UniProt Q96EB6). Put plainly: NVS_ENZ_hSIRT1: NovaScreen (NVS) Enzymatic Assay for human Sirtuin 1 (SIRT1) (AID 2283219). The procedure, abridged: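 Cell-free recombinant SIRT1 with a fluorescent substrate; substrate and product separated by electrophoretic mobility shift and read by fluorescence intensity, 1 h after dosing. Primary screen at 25 uM in duplicate; hits re-run in concentration-response up to 50 uM, relative to DMSO.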

For assay [9], the target named is human SRC Proto-Oncogene, Non-receptor Tyrosine Kinase (SRC), SRC (gene 6714) (UniProt P12931). Description: NVS_ENZ_hSRC: NovaScreen (NVS) Enzymatic Assay for human SRC Proto-Oncogene, Non-receptor Tyrosine Kinase (SRC) (AID 2283223). In a few lines: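 Compounds passing 30% inhibition at 25 uM (duplicate) were titrated to a top concentration of 50 uM. Enzyme activity read by fluorescence with mobility-shift substrate/product separation after 1 h; DMSO baseline.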
Chain of human SRC Proto-Oncogene, Non-receptor Tyrosine Kinase (SRC), SRC (gene 6714) (P12931 whole entry, looked up): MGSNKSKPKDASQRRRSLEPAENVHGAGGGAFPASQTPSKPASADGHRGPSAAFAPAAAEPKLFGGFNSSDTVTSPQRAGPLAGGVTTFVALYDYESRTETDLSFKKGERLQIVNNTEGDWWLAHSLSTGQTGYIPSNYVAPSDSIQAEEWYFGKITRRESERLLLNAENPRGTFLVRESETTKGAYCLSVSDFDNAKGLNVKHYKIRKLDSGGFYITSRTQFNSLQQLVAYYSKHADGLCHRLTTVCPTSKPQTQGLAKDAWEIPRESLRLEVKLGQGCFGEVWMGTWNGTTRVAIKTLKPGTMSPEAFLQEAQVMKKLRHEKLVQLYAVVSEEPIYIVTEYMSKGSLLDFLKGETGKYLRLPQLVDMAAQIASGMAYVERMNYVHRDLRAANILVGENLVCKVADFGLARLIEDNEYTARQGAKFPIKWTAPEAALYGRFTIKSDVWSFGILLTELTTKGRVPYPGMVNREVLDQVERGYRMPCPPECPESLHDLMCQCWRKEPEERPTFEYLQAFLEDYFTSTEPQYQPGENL

Assay [10] concerns the target sheep Cyclooxygenase-1 (Cox1), PTGS1 (gene 443551) (UniProt P05979). Put plainly: NVS_ENZ_oCOX1: NovaScreen (NVS) Enzymatic Assay for sheep Cyclooxygenase-1 (Cox1) (AID 2283239).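 Also: actives reduce cyclooxygenase activity so potencies are for inhibitors.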 The procedure, abridged:
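Absorbance read-out of cyclooxygenase activity in a cell-free preparation from sheep seminal vesicles, taken 0.66 hour after dosing. Initial testing was in duplicate at 25 uM, and confirmatory testing was run in concentration series.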

The target in assay [11] is rat Adenylate Cyclase, Forskolin Stimulated, Adcy5 (gene 64532) (UniProt Q04400). Description: NVS_ENZ_rACFSKBinding: NovaScreen (NVS) Enzymatic Assay for rat Adenylate Cyclase, Forskolin Stimulated (AID 2283232). In a few lines: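 Chemicals were first tested at 25 uM in duplicate, then hits run as concentration series with top concentration 50 uM. Enzyme source was rat forebrain membranes; radiometric filter read-out after 1 h, referenced to DMSO.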

Assay [12] has as its system bovine Angiotensin II Receptor Type 2 (AT2), gene 407157. Put plainly: NVS_GPCR_bAT2: NovaScreen (NVS) G Protein-Coupled Receptor Assay for bovine Angiotensin II Receptor Type 2 (AT2) (AID 2283240). The procedure, abridged: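 Radioligand displacement on bovine cerebellar membranes, 1 hour incubation, filter-based scintillation counting; loss of signal vs DMSO. Duplicate single-point screen at 25 uM, then concentration-response to 50 uM maximum.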

Assay [13] concerns rat Monoamine Oxidase, MAO-A, Peripheral (MAOAP), gene 29253. Description: NVS_ENZ_rMAOAP: NovaScreen (NVS) Enzymatic Assay for rat Monoamine Oxidase, MAO-A, Peripheral (MAOAP) (AID 2283237). The procedure, abridged: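 Scintillation counting tracked MAO-A activity in a cell-free rat liver mitochondrial membrane prep, read 1.17 hours after compound addition. Single-point duplicate testing at 25 uM preceded concentration-response follow-up; activity was fitted relative to DMSO.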

For assay [14], the target named is sheep Cyclooxygenase-2 (Cox2), PTGS2 (gene 443460) (UniProt P79208). Description: NVS_ENZ_oCOX2: NovaScreen (NVS) Enzymatic Assay for sheep Cyclooxygenase-2 (Cox2) (AID 2283231). The procedure, abridged: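 Enzyme extracted from ovine placenta tested cell-free; activity read colorimetrically by absorbance 0.66 hour after dosing. Primary screen in duplicate at 25 uM; hits rerun as concentration series to 50 uM, loss of signal versus DMSO baseline.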

The target in assay [15] is human Tyrosine Protein Kinase Receptor Tie-2 (Tie2), TEK (gene 7010) (UniProt Q02763). Put plainly: NVS_ENZ_hTie2: NovaScreen (NVS) Enzymatic Assay for human Tyrosine Protein Kinase Receptor Tie-2 (Tie2) (AID 2283225). The procedure, abridged: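 Substrate and product were separated by mobility shift and detected by fluorescence after a 1-hour reaction with recombinant Tie2. Chemicals passing a 25 uM single-point screen were titrated to a maximum of 50 uM. Results were normalized to DMSO baseline.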

The target of assay [16] is rat Catechol-O-Methyl Transferase (COMT), Comt (gene 24267) (UniProt P22734). Description: NVS_ENZ_rCOMT: NovaScreen (NVS) Enzymatic Assay for rat Catechol-O-Methyl Transferase (COMT) (AID 2283235). In a few lines:
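Rat dorsal striatum extract served as COMT source; product quantified by HPLC/spectrophotometry, read at 0 h after dosing. Primary single-concentration screen at 25 uM, followed by concentration series to a 50 uM maximum.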

Assay [17] concerns the target human Tropomyosin Receptor Kinase A (TRKA), NTRK1 (gene 4914) (UniProt P04629). Put plainly: NVS_ENZ_hTrkA: NovaScreen (NVS) Enzymatic Assay for human Tropomyosin Receptor Kinase A (TRKA) (AID 2283224). The procedure, abridged:
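Compounds were screened at 25 uM in duplicate, then concentration series to a 50 uM top for those meeting threshold (e.g. 30% inhibition). Enzyme was recombinant human TrkA, incubated 1 h. Product formation was quantified by fluorescence after mobility-shift separation.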

Records with an inconclusive call do not appear. Calls of active or inactive are those of the source. The calls were made as follows: active = hit-call score of the fitted dose curve at least 0.9, where 1 is the maximum; inconclusive = response in the unintended direction; inactive = score below 0.9.

Usually AC50 stands for the concentration at which the activity in the assay is half-maximal.

Chain of rabbit Imidazoline 2 Central (I2C), CKB (gene 100009085) (P00567 whole entry, looked up): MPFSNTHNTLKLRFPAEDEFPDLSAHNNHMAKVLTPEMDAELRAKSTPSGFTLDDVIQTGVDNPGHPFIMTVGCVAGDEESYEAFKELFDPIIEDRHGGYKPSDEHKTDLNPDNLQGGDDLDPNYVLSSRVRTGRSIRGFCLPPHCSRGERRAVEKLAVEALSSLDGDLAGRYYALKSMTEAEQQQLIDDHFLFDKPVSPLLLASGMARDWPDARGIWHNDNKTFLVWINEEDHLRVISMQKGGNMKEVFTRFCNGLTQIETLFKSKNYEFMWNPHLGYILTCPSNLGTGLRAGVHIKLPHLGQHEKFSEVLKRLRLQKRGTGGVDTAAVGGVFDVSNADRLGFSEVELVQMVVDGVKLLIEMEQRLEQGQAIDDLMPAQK
Chain of rat Monoamine Oxidase, MAO-B, Central (MAOBC), Maob (gene 25750) (P19643 whole entry, looked up): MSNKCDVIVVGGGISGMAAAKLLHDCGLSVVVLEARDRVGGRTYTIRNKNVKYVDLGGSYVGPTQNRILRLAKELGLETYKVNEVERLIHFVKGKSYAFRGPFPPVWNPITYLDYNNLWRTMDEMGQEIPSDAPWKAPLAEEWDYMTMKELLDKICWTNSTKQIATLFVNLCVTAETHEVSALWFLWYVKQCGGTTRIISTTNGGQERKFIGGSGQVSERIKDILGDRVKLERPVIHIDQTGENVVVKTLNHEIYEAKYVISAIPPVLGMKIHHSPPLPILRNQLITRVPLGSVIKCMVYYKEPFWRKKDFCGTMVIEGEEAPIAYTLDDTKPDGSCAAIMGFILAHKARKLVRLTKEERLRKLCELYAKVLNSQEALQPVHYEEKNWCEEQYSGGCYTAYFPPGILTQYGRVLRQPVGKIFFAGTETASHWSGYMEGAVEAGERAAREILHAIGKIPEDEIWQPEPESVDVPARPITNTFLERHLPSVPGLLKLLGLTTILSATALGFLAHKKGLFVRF
Chain of human Sirtuin 1 (SIRT1), SIRT1 (gene 23411) (Q96EB6 whole entry, looked up): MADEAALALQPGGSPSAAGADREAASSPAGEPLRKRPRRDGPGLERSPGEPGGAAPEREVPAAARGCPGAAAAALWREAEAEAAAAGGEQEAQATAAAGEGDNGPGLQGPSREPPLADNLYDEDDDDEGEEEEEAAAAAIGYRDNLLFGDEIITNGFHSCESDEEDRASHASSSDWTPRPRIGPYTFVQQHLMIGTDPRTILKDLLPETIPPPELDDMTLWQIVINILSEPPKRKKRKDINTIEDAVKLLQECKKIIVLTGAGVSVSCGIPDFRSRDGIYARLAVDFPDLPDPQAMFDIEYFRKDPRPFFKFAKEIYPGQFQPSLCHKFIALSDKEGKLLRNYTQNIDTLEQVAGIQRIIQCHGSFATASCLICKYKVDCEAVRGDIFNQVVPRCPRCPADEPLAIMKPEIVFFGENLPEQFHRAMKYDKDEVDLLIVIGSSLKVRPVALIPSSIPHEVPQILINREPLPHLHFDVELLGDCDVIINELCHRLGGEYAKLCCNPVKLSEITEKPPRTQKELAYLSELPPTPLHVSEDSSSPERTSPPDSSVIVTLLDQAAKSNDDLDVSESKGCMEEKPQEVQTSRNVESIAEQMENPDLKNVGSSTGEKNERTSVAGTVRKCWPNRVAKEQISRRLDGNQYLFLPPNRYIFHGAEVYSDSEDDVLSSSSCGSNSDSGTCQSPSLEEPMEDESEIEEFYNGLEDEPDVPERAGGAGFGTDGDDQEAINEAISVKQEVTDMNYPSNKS
Chain of human Vascular Endothelial Growth Factor Receptor 2 (VEGFR2), KDR (gene 3791) (P35968 whole entry, looked up): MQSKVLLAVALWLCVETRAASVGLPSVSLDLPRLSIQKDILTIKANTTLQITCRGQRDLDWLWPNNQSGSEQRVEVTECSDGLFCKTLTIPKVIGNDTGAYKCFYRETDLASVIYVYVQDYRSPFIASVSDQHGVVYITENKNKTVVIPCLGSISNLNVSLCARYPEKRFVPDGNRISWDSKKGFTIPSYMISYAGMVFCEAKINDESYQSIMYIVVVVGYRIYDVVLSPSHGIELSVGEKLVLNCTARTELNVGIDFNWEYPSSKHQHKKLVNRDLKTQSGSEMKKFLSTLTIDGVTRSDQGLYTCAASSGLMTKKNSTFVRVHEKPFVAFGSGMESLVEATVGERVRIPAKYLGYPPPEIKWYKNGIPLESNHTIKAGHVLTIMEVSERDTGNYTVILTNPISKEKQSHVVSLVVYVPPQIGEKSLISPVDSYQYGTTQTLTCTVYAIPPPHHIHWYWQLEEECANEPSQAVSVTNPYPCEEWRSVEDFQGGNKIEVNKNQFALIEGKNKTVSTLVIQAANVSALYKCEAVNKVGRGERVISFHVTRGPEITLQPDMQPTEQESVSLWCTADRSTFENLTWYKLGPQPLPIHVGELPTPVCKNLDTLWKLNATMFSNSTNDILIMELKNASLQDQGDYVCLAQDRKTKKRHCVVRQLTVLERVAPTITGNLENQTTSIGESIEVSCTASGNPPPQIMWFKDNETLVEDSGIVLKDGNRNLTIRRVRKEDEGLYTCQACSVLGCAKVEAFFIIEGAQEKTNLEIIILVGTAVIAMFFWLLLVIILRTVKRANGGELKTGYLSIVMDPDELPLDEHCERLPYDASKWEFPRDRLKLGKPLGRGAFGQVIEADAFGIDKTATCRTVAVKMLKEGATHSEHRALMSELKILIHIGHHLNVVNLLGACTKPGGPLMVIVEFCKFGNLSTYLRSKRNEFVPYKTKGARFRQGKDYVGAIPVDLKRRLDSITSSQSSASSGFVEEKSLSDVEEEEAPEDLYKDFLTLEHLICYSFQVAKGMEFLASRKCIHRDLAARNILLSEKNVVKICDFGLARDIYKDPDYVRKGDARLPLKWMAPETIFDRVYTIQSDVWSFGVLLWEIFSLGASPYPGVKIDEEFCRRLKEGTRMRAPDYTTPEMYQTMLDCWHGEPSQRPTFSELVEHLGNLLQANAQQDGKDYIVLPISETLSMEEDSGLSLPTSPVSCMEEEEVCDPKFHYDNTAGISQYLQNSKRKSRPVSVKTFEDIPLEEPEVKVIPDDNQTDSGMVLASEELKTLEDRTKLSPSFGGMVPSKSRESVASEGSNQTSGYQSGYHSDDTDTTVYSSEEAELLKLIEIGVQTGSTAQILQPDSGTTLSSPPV
Chain of bovine Dopamine Receptor (DR), Non-selective Binding, DRD1 (gene 281125) (Q95136 whole entry, looked up): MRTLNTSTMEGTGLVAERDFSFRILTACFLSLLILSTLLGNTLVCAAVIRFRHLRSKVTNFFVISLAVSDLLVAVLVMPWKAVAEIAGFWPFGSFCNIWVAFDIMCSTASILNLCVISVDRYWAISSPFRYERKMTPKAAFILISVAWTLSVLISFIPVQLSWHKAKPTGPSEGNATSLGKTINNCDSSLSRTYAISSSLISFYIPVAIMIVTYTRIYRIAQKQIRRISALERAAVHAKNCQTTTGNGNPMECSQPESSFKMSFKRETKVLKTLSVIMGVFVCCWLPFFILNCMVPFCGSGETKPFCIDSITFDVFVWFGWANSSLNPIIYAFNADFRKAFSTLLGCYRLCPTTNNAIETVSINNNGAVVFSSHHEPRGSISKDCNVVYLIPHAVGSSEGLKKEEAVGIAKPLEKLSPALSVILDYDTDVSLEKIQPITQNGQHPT
Chain of sheep Cyclooxygenase-1 (Cox1), PTGS1 (gene 443551) (P05979 whole entry, looked up): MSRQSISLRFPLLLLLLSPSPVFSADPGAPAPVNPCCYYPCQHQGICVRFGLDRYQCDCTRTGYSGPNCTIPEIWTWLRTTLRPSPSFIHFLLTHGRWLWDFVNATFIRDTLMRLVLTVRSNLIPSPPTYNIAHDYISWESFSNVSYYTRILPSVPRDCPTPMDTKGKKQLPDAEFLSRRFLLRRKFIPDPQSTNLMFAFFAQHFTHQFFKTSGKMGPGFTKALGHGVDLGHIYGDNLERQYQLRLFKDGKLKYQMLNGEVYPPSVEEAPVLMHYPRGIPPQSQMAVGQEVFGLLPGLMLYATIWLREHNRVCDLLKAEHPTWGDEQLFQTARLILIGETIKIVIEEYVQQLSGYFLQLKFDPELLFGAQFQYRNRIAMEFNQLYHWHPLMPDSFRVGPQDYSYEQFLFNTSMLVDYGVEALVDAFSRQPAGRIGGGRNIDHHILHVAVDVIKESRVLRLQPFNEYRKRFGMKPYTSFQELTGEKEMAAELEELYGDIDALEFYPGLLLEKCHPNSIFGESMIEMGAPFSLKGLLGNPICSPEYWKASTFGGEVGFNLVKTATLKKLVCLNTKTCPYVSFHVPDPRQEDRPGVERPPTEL
Chain of rat Catechol-O-Methyl Transferase (COMT), Comt (gene 24267) (P22734 whole entry, looked up): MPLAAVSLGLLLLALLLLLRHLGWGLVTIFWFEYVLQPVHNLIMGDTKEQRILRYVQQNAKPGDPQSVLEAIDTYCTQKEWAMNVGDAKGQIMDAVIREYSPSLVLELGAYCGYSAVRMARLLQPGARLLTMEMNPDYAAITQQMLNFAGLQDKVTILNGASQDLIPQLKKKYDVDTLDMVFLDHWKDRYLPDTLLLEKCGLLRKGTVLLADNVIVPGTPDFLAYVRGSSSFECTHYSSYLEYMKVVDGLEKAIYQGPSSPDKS

`COC(=O)Nc1nc2ccccc2[nH]1`: the call in assay [1] was inactive.

Take `CCOC(=O)[C@]1(c2ccccc2)Oc2ccccc2[C@@H]1N`: the AC50 in [2] is 4.37 µM (active); in assay [4], 17.2 µM (active); in [6], 10.2 µM (active); in [7], 1.04 µM (active). Besides, the outcome in assay [3] and in [5] was inactive.

Consider `Clc1ccc(C(c2ccc(Cl)cc2)C(Cl)Cl)cc1`, for which the call in assay [1] was inactive.

As to `Cc1ccc(N)c(N)c1`, the molecule was classed as inactive in assay [8], in assay [9] and in assay [2]. In addition, the AC50 in assay [10] is 42 µM (active).

Take `CCC[CH2][Sn]([Cl])([CH2]CCC)[CH2]CCC`: the AC50 is 7.38 µM (active) in assay [8], 41 µM (active) in assay [11], 18.2 µM (active) in assay [12] and 9.14 µM (active) in assay [7].

Take `O=C(N[C@H](c1ccccc1)[C@@H]1CN2CCC1CC2)c1c(Cl)ccc(C(F)(F)F)c1Cl`: in assay [2], the molecule was called inactive. Further, the AC50 in assay [13] is 50.6 µM (active); in [7] it was 29.1 µM (active).

On to `CN(C)c1ccc(C(=O)c2ccc(N(C)C)cc2)cc1`, for which the molecule was classed as inactive in assay [2]. For the same molecule, the AC50 was 13 µM (active) in assay [14], 7.24 µM (active) in assay [13], 7.63 µM (active) in assay [6] and 25.2 µM (active) in assay [10].

In the case of `Oc1ccc2ccc3cccc4ccc1c2c34`, the results for the AC50 in assay [15], in assay [16] and in assay [13] were 13.6 µM (active), 25 µM (active) and 1.18 µM (active), respectively.

`CC(C)(O)c1cnn2c(-c3ccc(F)c(-c4c(F)cccc4C#N)c3)cnc2n1`: the AC50 in assay [2] was 0.362 µM (active). Moreover, the outcome in [11], in assay [13] and in assay [6] was inactive.

Consider `CCNS(=O)(=O)C(F)(F)C(F)(F)C(F)(F)C(F)(F)C(F)(F)C(F)(F)C(F)(F)C(F)(F)F`, for which the result in assay [8], in assay [9], in assay [17], in assay [15], in assay [3] and in assay [1] was inactive.
